Activity calls are given as the source filed them. Unless noted, the rule behind the calls is not given here.
Experiments:
[1] = tested on: Wnt5a (protein binding on small-molecule microarray); assay: small molecules binding Wnt5a protein – biophysical, small-molecule microarray, 635/667 nm fluorescence, primary screen (AID 1142); details: 635 nm fluorescence, higher = more signal;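 note: fluorescence read at 667 nm with signal to noise per printed feature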
[2] = ATP-based viability of Huh7 replicon cells – cell-based, CellTiter-Glo luminescence, basal, 48 h, cytotoxicity control for HCV replication inhibitor project, primary screen (AID 1143); details: higher = more signal, called active from +8 up or from −8 down;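 note: Huh7 hepatoma cells carrying a hepatitis C replication reporter with no stimulus; test concentration not given here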
[3] = Pseudomonas biofilm growth suppression – PAO1 strain, BacTiter-Glo luminescence, LB-PBS, primary screen (AID 1144); details: P. aeruginosa PAO1 biofilm, 12 h, higher = more signal
[4] = basal CRE-LacZ reporter activity in PC12 – cell-based, unstimulated, primary screen (AID 1145); details: no forskolin, luminescence, 4.5 h, higher = more signal, called active from +8 up or from −8 down
[5] = forskolin-driven CRE-LacZ activity in PC12 – cell-based, CRE-LacZ reporter, forskolin-stimulated, primary screen (AID 1146); details: luminescence, 4.5 h, higher = more signal, called active from +8 up or from −8 down;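 note: PC12 cells with 6xCRE LacZ reporter stimulated by forskolin 10 µM; beta-galactosidase reporter signal reflecting CREB driven transcription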
[6] = target: Streptavidin (Streptomyces avidinii) (UniProt P22629); assay: compounds binding control protein streptavidin – biophysical, small-molecule microarray, 635/667 nm fluorescence, artefact control for SMM compound annotation, primary screen (AID 1147); details: higher = more signal;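 note: signal reflects streptavidin binding to arrayed compounds as a control protein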
[7] = probe aInhba binding on compound microarray – biochemical, small-molecule microarray, 635/667 nm fluorescence, primary screen (AID 1148); details: higher = more signal;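 note: score merges 667nm spot fluorescence with signal-to-noise for antibody binding to printed compounds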
[8] = target: Torsin-1A (Homo sapiens) (UniProt O14656); assay: TOR1A wild-type binding on microarray – cell lysate, small-molecule microarray, lysate, 635/667 nm, primary screen (AID 1149); details: COS7 hTOR1A-WT lysate, 635 nm fluorescence, higher = more signal
[9] = target: Torsin-1A (Homo sapiens) (UniProt O14656); assay: torsin A mutant lysate binding on microarrays – cell lysate, small-molecule microarray, COS7 lysate, 635/667 nm fluorescence, primary screen (AID 1150); details: COS7 hTOR1A mutant lysate, 635 nm fluorescence, higher = more signal;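 note: score pools 667 nm emission and signal to noise measuring lysate protein binding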
[10] = tested on: Sonic hedgehog protein (Shh); assay: Sonic hedgehog microarray binding compounds – biochemical, small-molecule microarray, 635/667 nm fluorescence, primary screen (AID 1151); details: 635 nm fluorescence, higher = more signal;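 note: Shh protein binding to compounds spotted on small-molecule microarray slides; score combines spot fluorescence intensity with signal-to-noise across triplicate slides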
[11] = optical density shifts of acrAB sulA E. coli – strain DRC41, OD650, 48 h, E. coli filamentation inducer project, primary screen (AID 1152); details: higher = more signal, called active from +8 up or from −8 down;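 note: E. coli MC1000 strain DRC41 lacking acrAB efflux pump and sulA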
[12] = probe aLefty1 binding on compound microarray – biochemical, small-molecule microarray, 635/667 nm fluorescence, primary screen (AID 1153); details: higher = more signal;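 note: score merges spot fluorescence with signal-to-noise ratio from the scanned slide images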
[13] = plasmodial surface anion channel blockers, osmotic lysis – cell-based, P. falciparum Indochina, OD700, 1 h, primary screen (AID 1154); details: P. falciparum Indochina infected RBC osmotic lysis, higher = more signal, called active from +8 up or from −8 down
[14] = plasmodial surface anion channel blockers, osmotic lysis – cell-based, P. falciparum Indochina, OD700, 2 h, primary screen (AID 1155);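 note: lysis reports solute entry through the parasite surface anion channel PSAC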; details: P. falciparum Indochina infected erythrocytes, higher = more signal, called active from +8 up or from −8 down
[15] = changes in parasitized red cell lysis, either direction – P. falciparum Indochina, OD700, 3 h, PSAC antagonist project, primary screen (AID 1156); details: P. falciparum-infected erythrocytes, osmotic lysis, higher = more signal, called active from +8 up or from −8 down
[16] = plasmodial surface anion channel blockers, osmotic lysis – cell-based, P. falciparum Indochina, OD700, 18 h, primary screen (AID 1157); details: P. falciparum Indochina infected erythrocytes, osmotic lysis OD700, 18 h; higher = more signal, called active from +8 up or from −8 down
[17] = S6 kinase pathway phospho-S6 level changes – cell-based, A549, cytoblot, luminescence, serum-stimulated, primary screen (AID 1158); details: 5 h, higher = more signal;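 note: serum-stimulated A549 lung adenocarcinoma cells; signal is phosphorylated S6 detected by cytoblot immunostaining with HRP secondary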
[18] = target: NADPH oxidase 2 (Homo sapiens) (UniProt P04839); assay: compounds shifting NOX2 Amplex Red fluorescence – cell-based, HEK293-NOX2, PMA-stimulated, NOX inhibitor project, primary screen (AID 1159); details: 45 min, higher = more signal, called active from +8 up or from −8 down; note: test concentration not given here
[19] = target: NADPH oxidase 4 (Homo sapiens) (UniProt Q9NPH5); assay: compounds shifting NOX4 Amplex Red fluorescence – cell-based, HEK293-NOX4, tetracycline-induced, NOX inhibitor project, primary screen (AID 1160); details: HEK293-NOX4, Amplex Red H2O2 fluorescence, 45 min; higher = more signal, called active from +8 up or from −8 down
[20] = target: NADPH oxidase 5 (Homo sapiens) (UniProt Q96PH1); assay: compounds shifting NOX5 Amplex Red fluorescence – cell-based, HEK293-NOX5, NOX inhibitor project, primary screen (AID 1161); details: HEK293-NOX5, ionomycin, 45 min, higher = more signal
NADPH oxidase 5 (Homo sapiens), sequence (Q96PH1 whole entry, looked up): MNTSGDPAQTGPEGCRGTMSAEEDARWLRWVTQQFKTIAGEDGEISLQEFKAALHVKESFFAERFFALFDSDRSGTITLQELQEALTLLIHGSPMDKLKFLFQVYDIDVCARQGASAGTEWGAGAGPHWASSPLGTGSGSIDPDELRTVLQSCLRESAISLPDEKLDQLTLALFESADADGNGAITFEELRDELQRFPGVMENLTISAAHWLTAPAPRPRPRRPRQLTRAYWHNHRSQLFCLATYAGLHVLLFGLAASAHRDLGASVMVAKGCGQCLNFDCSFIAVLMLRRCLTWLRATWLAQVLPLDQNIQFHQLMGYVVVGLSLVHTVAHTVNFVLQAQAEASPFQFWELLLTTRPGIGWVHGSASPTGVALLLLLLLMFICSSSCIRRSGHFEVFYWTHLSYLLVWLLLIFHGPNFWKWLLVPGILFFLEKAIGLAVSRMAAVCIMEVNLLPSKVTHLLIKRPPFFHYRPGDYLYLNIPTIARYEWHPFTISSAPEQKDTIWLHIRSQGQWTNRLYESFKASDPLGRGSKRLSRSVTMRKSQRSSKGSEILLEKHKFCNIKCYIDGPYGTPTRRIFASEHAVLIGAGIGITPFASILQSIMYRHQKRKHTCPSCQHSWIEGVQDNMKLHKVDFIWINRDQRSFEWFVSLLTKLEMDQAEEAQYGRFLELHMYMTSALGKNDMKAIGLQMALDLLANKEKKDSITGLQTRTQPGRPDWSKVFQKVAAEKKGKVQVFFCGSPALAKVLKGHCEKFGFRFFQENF

Streptavidin (Streptomyces avidinii), sequence (P22629 whole entry, looked up): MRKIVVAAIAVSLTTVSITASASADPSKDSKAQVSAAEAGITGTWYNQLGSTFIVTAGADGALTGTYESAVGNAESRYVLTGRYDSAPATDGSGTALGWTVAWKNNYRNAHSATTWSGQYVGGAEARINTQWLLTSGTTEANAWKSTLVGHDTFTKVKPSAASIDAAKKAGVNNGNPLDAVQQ
Torsin-1A (Homo sapiens), sequence (O14656 whole entry, looked up): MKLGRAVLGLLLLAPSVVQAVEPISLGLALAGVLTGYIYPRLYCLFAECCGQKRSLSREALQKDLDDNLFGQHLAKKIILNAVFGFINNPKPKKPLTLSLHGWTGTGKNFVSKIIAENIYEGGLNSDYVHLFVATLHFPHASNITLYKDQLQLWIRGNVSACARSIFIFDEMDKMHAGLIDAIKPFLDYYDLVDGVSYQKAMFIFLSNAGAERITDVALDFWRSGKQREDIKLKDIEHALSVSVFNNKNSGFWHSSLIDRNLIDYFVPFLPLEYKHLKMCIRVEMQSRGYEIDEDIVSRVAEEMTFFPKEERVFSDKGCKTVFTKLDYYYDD
NADPH oxidase 4 (Homo sapiens), sequence (Q9NPH5 whole entry, looked up): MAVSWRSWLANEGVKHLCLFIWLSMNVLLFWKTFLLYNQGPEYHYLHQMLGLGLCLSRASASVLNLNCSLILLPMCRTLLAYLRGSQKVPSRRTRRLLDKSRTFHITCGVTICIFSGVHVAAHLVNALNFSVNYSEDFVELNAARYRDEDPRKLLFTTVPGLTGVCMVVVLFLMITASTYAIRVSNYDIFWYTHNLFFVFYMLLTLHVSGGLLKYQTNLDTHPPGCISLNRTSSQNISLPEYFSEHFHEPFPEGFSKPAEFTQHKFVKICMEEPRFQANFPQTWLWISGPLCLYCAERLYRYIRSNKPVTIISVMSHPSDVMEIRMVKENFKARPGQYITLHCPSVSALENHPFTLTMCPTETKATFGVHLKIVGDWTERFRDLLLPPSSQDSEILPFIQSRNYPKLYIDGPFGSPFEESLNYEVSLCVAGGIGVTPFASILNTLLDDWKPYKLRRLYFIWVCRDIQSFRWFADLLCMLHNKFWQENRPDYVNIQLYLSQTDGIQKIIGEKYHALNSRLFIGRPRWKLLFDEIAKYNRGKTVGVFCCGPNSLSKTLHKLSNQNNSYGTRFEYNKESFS
NADPH oxidase 2 (Homo sapiens), sequence (P04839 whole entry, looked up): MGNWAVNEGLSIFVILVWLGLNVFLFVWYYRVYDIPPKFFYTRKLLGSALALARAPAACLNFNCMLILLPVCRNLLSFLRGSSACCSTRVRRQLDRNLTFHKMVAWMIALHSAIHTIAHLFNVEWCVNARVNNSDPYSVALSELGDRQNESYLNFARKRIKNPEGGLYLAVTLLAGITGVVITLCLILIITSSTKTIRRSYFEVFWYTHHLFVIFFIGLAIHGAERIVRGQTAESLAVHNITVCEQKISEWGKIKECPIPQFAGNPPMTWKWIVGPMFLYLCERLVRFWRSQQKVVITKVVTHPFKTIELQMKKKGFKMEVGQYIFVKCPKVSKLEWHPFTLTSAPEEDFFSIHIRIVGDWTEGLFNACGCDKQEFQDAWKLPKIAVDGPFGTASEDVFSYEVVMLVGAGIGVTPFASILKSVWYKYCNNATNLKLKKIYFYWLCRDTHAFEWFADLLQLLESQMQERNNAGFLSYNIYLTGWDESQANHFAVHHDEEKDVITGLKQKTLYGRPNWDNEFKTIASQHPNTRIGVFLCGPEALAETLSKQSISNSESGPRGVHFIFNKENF

C=C(COC)/C(=C/C[C@H](OC(=O)c1ccncc1)c1ccc(CO)o1)c1cc(C(=O)OC)ccc1OC
composite z-score [1]: 0.868 | z-score [2]: -0.0528 (inactive) | z-score [3]: -1.27 (inactive) | z-score [4]: 0.0422 (inactive) | z-score [5]: 0.877 (inactive) | composite z-score [6]: -0.24 | composite z-score [7]: -0.003 | composite z-score [8]: 0.787 | composite z-score [9]: 0.366 | composite z-score [10]: 1.62 | z-score [11]: 0.165 (inactive) | composite z-score [12]: 0.188 | z-score [13]: 2.65 (inactive) | z-score [14]: 0.189 (inactive) | z-score [15]: 0.656 (inactive) | z-score [16]: 0.013 (inactive) | z-score [17]: -0.0278 | z-score [18]: -0.564 (inactive) | z-score [19]: 0.0937 (inactive) | z-score [20]: -0.413

COC(=O)CC=C[C@@H](C)[C@H](OC)c1ccccc1Br
composite z-score [1]: -0.0438 | z-score [2]: 0.266 (inactive) | z-score [3]: 0.189 (inactive) | z-score [4]: -0.971 (inactive) | z-score [5]: -0.868 (inactive) | composite z-score [6]: -0.112 | composite z-score [7]: -0.128 | composite z-score [8]: 0.258 | composite z-score [9]: 0.466 | composite z-score [10]: 0.153 | z-score [11]: -0.119 (inactive) | composite z-score [12]: -0.245 | z-score [13]: 0.727 (inactive) | z-score [14]: 0.716 (inactive) | z-score [15]: 0.216 (inactive) | z-score [16]: 0.367 (inactive) | z-score [17]: -0.0689 | z-score [18]: -0.524 (inactive) | z-score [19]: 0.055 (inactive) | z-score [20]: -0.297

CCN1C(=O)[C@H]2[C@H]3[C@H](O)[C@H](O)CC(=NO[C@@H]4O[C@H](CO)[C@@H](O)[C@H](O)[C@H]4O)[C@@H]3CC[C@H]2C1=O
composite z-score [1]: -0.215 | z-score [2]: 0.499 (inactive) | z-score [3]: 0.00567 (inactive) | z-score [4]: -0.925 (inactive) | z-score [5]: -0.951 (inactive) | composite z-score [6]: -0.933 | composite z-score [7]: -0.249 | composite z-score [8]: 1.47 | composite z-score [9]: -0.213 | composite z-score [10]: 0.365 | z-score [11]: 0.0871 (inactive) | composite z-score [12]: -0.183 | z-score [13]: 0.568 (inactive) | z-score [14]: 0.283 (inactive) | z-score [15]: -0.846 (inactive) | z-score [16]: -0.0143 (inactive) | z-score [17]: 0.345 | z-score [18]: 0.0968 (inactive) | z-score [19]: 0.303 (inactive) | z-score [20]: -0.0261

O=C1[C@H]2[C@H]3[C@H](O)[C@H](O)CC(=NO[C@@H]4O[C@H](CO)[C@@H](O)[C@H](O)[C@H]4O)[C@H]3CC[C@H]2C(=O)N1Cc1ccccc1
composite z-score [1]: 0.927 | z-score [2]: -0.871 (inactive) | z-score [3]: 0.641 (inactive) | z-score [4]: -0.474 (inactive) | z-score [5]: -0.0615 (inactive) | composite z-score [6]: 0.001 | composite z-score [7]: -0.0736 | composite z-score [8]: 0.717 | composite z-score [9]: 0.0309 | composite z-score [10]: 0.439 | z-score [11]: -0.906 (inactive) | composite z-score [12]: 0.0068 | z-score [13]: 5.53 (inactive) | z-score [14]: 0.117 (inactive) | z-score [15]: -0.19 (inactive) | z-score [16]: -0.801 (inactive) | z-score [17]: 0.705 | z-score [18]: -2.63 (inactive) | z-score [19]: 0.587 (inactive) | z-score [20]: 0.353

COC(=O)CC1OC1[C@H](C)[C@@H](OC)C(C)C (stereo not given in full)
composite z-score [1]: -0.0087 | z-score [2]: -0.229 (inactive) | z-score [3]: -0.183 (inactive) | z-score [4]: 1.47 (inactive) | z-score [5]: -0.213 (inactive) | composite z-score [6]: -0.329 | composite z-score [7]: -0.0963 | composite z-score [8]: 0.436 | composite z-score [9]: 0.0299 | composite z-score [10]: 0.813 | z-score [11]: 0.547 (inactive) | composite z-score [12]: -0.0186 | z-score [13]: 2.66 (inactive) | z-score [14]: -0.0353 (inactive) | z-score [15]: -0.324 (inactive) | z-score [16]: -0.146 (inactive) | z-score [17]: 0.0023 | z-score [18]: -1.33 (inactive) | z-score [19]: -1.67 (inactive) | z-score [20]: -1.45

O=C1[C@H]2[C@H]3[C@H](O)[C@H](O)CC(=NOC[C@@H](O)COCc4ccco4)[C@@H]3CC[C@H]2C(=O)N1c1ccc(F)cc1F
composite z-score [1]: 0.0016 | z-score [2]: -1.7 (inactive) | z-score [3]: 1.85 (inactive) | z-score [4]: -0.475 (inactive) | z-score [5]: -0.0097 (inactive) | composite z-score [6]: -0.195 | composite z-score [7]: -0.231 | composite z-score [8]: 1.13 | composite z-score [9]: 0.516 | composite z-score [10]: 0.749 | z-score [11]: -0.0233 (inactive) | composite z-score [12]: -0.639 | z-score [13]: 2.3 (inactive) | z-score [14]: 0.537 (inactive) | z-score [15]: 1.67 (inactive) | z-score [16]: 0.405 (inactive) | z-score [17]: -0.51 | z-score [18]: -1.37 (inactive) | z-score [19]: 0.523 (inactive) | z-score [20]: -0.579

CCCCCN1CC=CC23O[C@@H]4C=CCOC(=O)[C@@H]4[C@H]2C(=O)N(C(CO)C(C)C)[C@@H]3C1=O (stereo not given in full)
composite z-score [1]: -0.389 | z-score [2]: -0.524 (inactive) | z-score [3]: 0.921 (inactive) | z-score [4]: -0.757 (inactive) | z-score [5]: 0.371 (inactive) | composite z-score [6]: -0.263 | composite z-score [7]: 0.0013 | composite z-score [8]: -1.34 | composite z-score [9]: -1.38 | composite z-score [10]: 0.298 | z-score [11]: 0.374 (inactive) | composite z-score [12]: -0.0479 | z-score [13]: 0.901 (inactive) | z-score [14]: 0.661 (inactive) | z-score [15]: 0.445 (inactive) | z-score [16]: 0.307 (inactive) | z-score [17]: -0.0997 | z-score [18]: 0.965 (inactive) | z-score [19]: 0.694 (inactive) | z-score [20]: 1.24

CC(=O)OC[C@H]1O[C@@H](ON=C(C)CCN2CCc3nc(-c4ccccc4)c(-c4ccccc4)cc3C2)[C@H](OC(C)=O)[C@@H](OC(C)=O)[C@@H]1OC(C)=O
composite z-score [1]: 0.344 | z-score [2]: -0.228 (inactive) | z-score [3]: 0.305 (inactive) | z-score [4]: 1.41 (inactive) | z-score [5]: 0.0789 (inactive) | composite z-score [6]: 0.65 | composite z-score [7]: 0.134 | composite z-score [8]: 0.054 | composite z-score [9]: 0.257 | composite z-score [10]: 1.12 | z-score [11]: -1.59 (inactive) | composite z-score [12]: 0.0355 | z-score [13]: 1.12 (inactive) | z-score [14]: 0.327 (inactive) | z-score [15]: 0.993 (inactive) | z-score [16]: 0.465 (inactive) | z-score [17]: -0.225 | z-score [18]: -1.13 (inactive) | z-score [19]: 0.55 (inactive) | z-score [20]: -3.13

CC[C@@H](c1ccccc1)n1c(=O)n2n(c1=O)[C@H]1[C@H](O)[C@@H]3O[C@@H]3C(=NOCC=C(C)CCC=C(C)C)[C@H]1CC2
composite z-score [1]: 0.33 | z-score [2]: -1.53 (inactive) | z-score [3]: 0.0433 (inactive) | z-score [4]: 1.07 (inactive) | z-score [5]: 0.889 (inactive) | composite z-score [6]: -0.124 | composite z-score [7]: -0.0963 | composite z-score [8]: 0.216 | composite z-score [9]: 0.366 | composite z-score [10]: 1.88 | z-score [11]: -1.15 (inactive) | composite z-score [12]: -0.241 | z-score [13]: 1.27 (inactive) | z-score [14]: 0.719 (inactive) | z-score [15]: 0.0313 (inactive) | z-score [16]: 0.355 (inactive) | z-score [17]: -0.45 | z-score [18]: 2.38 (inactive) | z-score [19]: -1.85 (inactive) | z-score [20]: -1.35
